These results are taken from PubChem BioAssay (NCI).

The panel holds about 83,000 compounds, 20% with a hit somewhere; the sample as a whole holds those more often.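 Step 1: grow cells in 96-well plates. Step 2: add test compound at a single concentration. Step 3: incubate 48 h. Step 4: record percent growth.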 Values without a mark were called inactive. Calls of active or inactive are those of the source.

This test has as its system SK-MEL-28 melanoma. Briefly: NCI-60 one-dose screen, 48 h (100 = growth as untreated, 0 = no growth, -100 = all killed). As to conditions: 10 µM unless noted. The procedure: Growth inhibition of the SK-MEL-28 human tumor cell line is measured as a screen for anti-cancer activity. Cells are grown in 96 well plates and exposed to the test compound for 48 hours. Compounds are tested at a single concentration, which is 10^-5 M for most compounds. The reported endpoint is percent growth (GI% or GIPRCNT), where numbers from 0 - 100% represent growth inhibition, and numbers from -100% - 0 represent cell death. For example, a value of 40 represents 60% growth inhibition. A value of 0 means no net growth occurred over the course of the experiment. A value of -40 indicates 40% of cells at the beginning of the experiment died by the end of the experiment. A value of -100 means all cells are dead at the end of the experiment.
NCI-60 Human Tumor Cell Lines Screen was performed using the standard one-dose NCI protocol, which is described in more detail at https://dtp.cancer.gov/discovery_development/nci-60/default.htm.
Compounds with GIPRCNT values below 10 were considered active. Activity score was based on GIPRCNT using the following formula: […]
Score is 0 for GIPRCNT values of 100 or above, 50 for GIPRCNT values of 0, and 100 for GIPRCNT values of -100.
As to `O=C(C[C@]1(O)C(=O)Nc2ccc(Br)cc21)c1ccco1`, the growth was 117%.

For the molecule `CCN1CCN(CCNc2nccc(-c3c(-c4ccc(F)c(O)c4)nc4occn34)n2)S1(=O)=O`, the growth is 42.2%.

`CC(C)C1C2=C(NCCN1C(=O)c1ccncc1)C(C)(C)N(Cc1ccccc1)C2=O` (stereo not given): the growth is 114%.

As to `Cc1ccc2c(/C=C/C(=O)c3cc(CN4CCOCC4)c(O)c4nc(C)ccc34)cc(CN3CCOCC3)c(O)c2n1`, the growth is -19.9% (active).

`C=CN(C(=O)N1CCN(c2cc3c(cc2F)c(=O)c(C(=O)O)cn3C2CC2)CC1)c1nc(-c2ccc(Cl)cc2)cs1`: the growth was 62%.

In the case of `Fc1cc2[nH]ncc2c2c3c(c(-c4cn[nH]c4C(F)(F)F)nc12)CCCC3`, the growth is 0.426% (active).

`Nc1c(Cl)cc(/C=C2\C=Cc3ccccc32)cc1Cl`: the growth is 114%.

With `C#Cc1cccc(Nc2ncnc3cc(NC(=O)CCl)ccc23)c1`, the growth is -45.1% (active).

For the molecule `CC(O)Cc1c[nH]c(=O)[nH]c1=O` (stereo not given), the growth is 122%.

For the molecule `CCOC(=O)CNC1=C(Cl)C(=O)N(Cc2ccc(Cl)cc2)C1=O`, the growth is 106%.

Regarding `O=C(OCc1ccc2c(Cl)cc(Cl)c(O)c2n1)N1CCN(C(=O)c2cc3ccccc3[nH]2)CC1`, the growth was 39.2%.

`CCOC(=O)c1cn2ncnc(Oc3ccc(NC(=O)NC4CC4)c(Cl)c3)c2c1C`: the growth was 107%.

Regarding `c1ccc(-c2ccc3c(c2)C2(CCNCC2)CN3)cc1`, the growth is 110%.

For `O=C1/C(=C/c2ccccn2)SC(=S)N1N1CCOCC1`, the growth was 105%.

For `COc1ccc(-c2cc(-c3cn(-c4cccc(Cl)c4)nc3-c3ccc(OC)cc3)on2)cc1`, the growth is 105%.

Consider `COc1ccc(-c2cc(C(=O)N3N=C(c4ccc(N)cc4)CC3c3ccc(Cl)cc3)c3ccccc3n2)cc1` (stereo not given), for which the growth was 63.4%.

As for `N#Cc1c(-c2ccccc2)cc(-c2ccccc2)n(CCCCC(=O)NO)c1=O`, the growth is 17.6%.

Turning to `Cc1ccc(C2CC(c3cccc(Nc4ccncc4)c3)=Nc3c(N)nc(N)nc3N2)cc1` (stereo not given), the growth was 93.2%.

For the molecule `Nc1ccc(Br)cc1C(F)(F)F`, the growth is 121%.

With `O=C1OCC2=C1C(c1ccccc1)c1cc3c(cc1N2CCO)OCCO3` (stereo not given), the growth was 32.6%.

For the molecule `C[C@H](c1nc2ccc(C#N)cc2[nH]1)[C@H]1CC[C@H]2[C@@H]3CCC4=CC(=O)CC[C@]4(C)[C@H]3CC[C@]12C`, the growth is 89.4%.

As for `Clc1ccc(-c2nc(C(Cl)Cl)nc3cc(-c4ccccc4)nn23)cc1`, the growth was 47.9%.

As to `CSc1ccc2c3c(n(C[C@H](O)CO)c(=O)c2c1)-c1ccccc1C3=O`, the growth was 72.3%.

With `O=C(CN1C(=O)S/C(=C\C(Cl)=C\c2ccccc2)C1=O)NC1CCS(=O)(=O)C1` (stereo not given), the growth was 74.9%.

With `Nc1nc(N)c2c(n1)NC(c1cccc(Nc3ccnc4cc(C(F)(F)F)ccc34)c1)CC(c1ccc3c(c1)OCO3)=N2` (stereo not given), the growth is 96.3%.

On to `Cc1cc(O)cc(-c2nn(C)cc2-c2cc(N3CCOCC3)nc(-c3cccnc3)n2)c1`, for which the growth is 46.8%.

With `COc1cc2c(c(OC)c1OC)CCC(c1cccc(C(=O)Nc3ccc(Br)cc3)c1)O2` (stereo not given), the growth was 76.9%.

As for `CS(=O)(=O)Nc1cc(-c2ccc3ncnc(Nc4ccc(F)c(Cl)c4)c3c2)ccc1Cl`, the growth is 57.1%.

As to `COc1ccc(Oc2ccc(/C=C/C(=O)c3ccc(OC)c(OC)c3)cc2)cc1`, the growth is 93.7%.

In the case of `O=C(Cn1nc(-c2cccc3ccccc23)ccc1=O)NCc1cccc(Cl)c1`, the growth is 56% [50 µM].

Regarding `O=C1CCCCN1c1ccc(C2=NCCCN2)cc1`, the growth was 91.4%.

As for `Cc1ccc(S(=O)(=O)OCC#CCOS(=O)(=O)c2ccc(C)cc2)cc1`, the growth was 74.9%.

As for `COC(=O)c1c(C)nc(C)c2c1C(=O)C=C(NCc1ccccc1)C2=O`, the growth was 108%.

Consider `CCOC(=O)c1cnn(CC(C)O)c1NC(=O)NCc1ccccc1C(F)(F)F` (stereo not given), for which the growth is 103%.

For `CN(C)c1ccc(C(=S)c2ccc(N(C)C)cc2)cc1`, the growth was 84.4%.

On to `CC(C)(C)OC(=O)CN1CCc2c(sc3ncnc(N4CCN(c5ccc(F)cc5)CC4)c23)C1`, for which the growth was 92.5%.

As to `CSc1nc(-c2ccco2)c(C#N)c(=O)n1C`, the growth is 109%.

With `COCCn1cc(-c2nc(-c3cc4cccnc4n3C)cs2)c2ccccc21`, the growth was 73.1%.

On to `Cc1ccc(OCCOCCOCCOCCOCCOc2ccc(C)n(O)c2=S)c(=S)n1O`, for which the growth is 33.2%.

`COC12C=C/C(=C(/C(=O)OCc3cncnc3)C(=O)CCCCCCCCC3(OC)C=C/C(=C(/C(=O)OCc4cncnc4)C(=O)CCCCCCCC1)O3)O2`: the growth was -45% (active).
